From PubChem BioAssay
Pol beta inh: inhibitors of human DNA polymerase beta; AID 485314; 340,000 tested, 1.3% active; Pol beta primer extension/strand displacement, fluorescence kinetic; Potency, µM (top dose mostly 114 µM), for inactives: at the top dose activity change, negative = inhibition, actives largely listed as inhibitors; P06746; note: potency is the fitted concentration of half-maximal effect; % is set by controls: 0 for no effect and ±100 for the full control effect
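Pol beta (10 nM) and compounds were preincubated 15 min at room temperature, then 50 nM substrate (final) started primer extension/strand displacement. Reads were taken at 0 and 10 min; concentration-response data were fitted to a four-parameter Hill equation.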
Pol iota inh: blocks human DNA polymerase iota activity; Q9UNA4; Potency, µM (doses to about 115 µM), for inactives: at the top dose activity, negative = inhibition, actives largely listed as inhibitors; 390,000 tested, 1% active; AID 588590; Pol iota fluorescent replication assay, 10 min; note: potency is the fitted concentration of half-maximal effect
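Fluorescent replication assay read twice, at 0 min and 10 min after adding 50 nM (final) substrate. Enzyme (10 nM) and compounds were first incubated 15 min at room temperature; enzyme-free buffer wells were negative controls.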
Pol eta inh-1: blocks human DNA polymerase eta activity | 390,000 tested, 1.2% active | Q9Y253 | Potency, µM (series often up to 114 µM), without a hit: top-dose activity change, negative = inhibition, actives largely listed as inhibitors | AID 588591 | recombinant Pol eta, fluorescent DNA replication assay; note: potency is the fitted concentration of half-maximal effect; % is set by controls: 0 for no effect and ±100 for the full control effect
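Pol eta at 10 nM preincubated with compounds 15 min at room temperature; reaction started with fluorescent substrate (50 nM final) and read kinetically at 0 and 10 min.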
Pol kappa inh-1: DNA polymerase kappa (human) inhibition; AID 588579; purified Pol kappa, fluorescent DNA synthesis assay, 10 min; 400,000 tested, 0.53% active; Potency, µM (top dose mostly 107 µM), for the others: at the top dose activity, negative = inhibition, hits mostly inhibitors; Q9UBT6; note: potency is the fitted concentration of half-maximal effect; % is set by controls: 0 for no effect and ±100 for the full control effect
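First, compounds were pin-transferred onto 10 nM Pol kappa. After 15 min at room temperature, substrate was added to 50 nM final. Fluorescence was then measured kinetically at 0 and 10 min.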
GLS inh: glutaminase GLS (human) inhibition; O94925; GLS enzymatic activity, qHTS titration; Potency, µM (doses to about 45.5 µM), for inactives: top-dose activity change, negative = inhibition, actives largely listed as inhibitors; 410,000 tested, 0.21% active; AID 624170; note: potency is the fitted concentration of half-maximal effect; % is set by controls: 0 for no effect and ±100 for the full control effect
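hKGA in 45 mM KH2PO4 (pH 8.2), 0.02% Tween-20 with compound, then 1mM L-Glutamine (stock as added) plus glutamate oxidase/HRP/Amplex red coupling mix. Fluorescence read initially and after 30 min at RT; signal change reflects glutamate formation.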
GCN5L2 inh: blocks human GCN5L2 histone acetyltransferase | Potency, µM (series often up to 58.9 µM), for inactives: at the highest dose activity change, negative = inhibition, hits mostly inhibitors | 390,000 tested, 0.21% active | GCN5L2 HAT assay, ThioGlo1 CoA-SH fluorescence; note: potency is the fitted concentration of half-maximal effect; % is set by controls: 0 for no effect and ±100 for the full control effect
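Compounds, pin-transferred from DMSO stocks, meet 20nM GCN5L2 for 15 min before the reaction begins with H3(1-25) peptide (75uM) and acetyl-CoA (70uM). Thiol-reactive ThioGlo1 reports CoA release over 20 min at room temperature.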
TbPGK inh: TbPGK inhibition, hit validation. shares compounds with Pol kappa inh-1. AID 686980. 500 tested, 79% active. Potency, µM (top dose mostly 57.5 µM), for inactives: top-dose activity change, negative = inhibition, most hits filed as inhibitors. TbPGK coupled GAPDH assay, Kinase-Glo luminescence; note: potency is the fitted concentration of half-maximal effect; % is set by controls: 0 for no effect and ±100 for the full control effect; nearly all actives have a fitted effect of over 65% in size
Target sequence (P07378 whole entry, looked up): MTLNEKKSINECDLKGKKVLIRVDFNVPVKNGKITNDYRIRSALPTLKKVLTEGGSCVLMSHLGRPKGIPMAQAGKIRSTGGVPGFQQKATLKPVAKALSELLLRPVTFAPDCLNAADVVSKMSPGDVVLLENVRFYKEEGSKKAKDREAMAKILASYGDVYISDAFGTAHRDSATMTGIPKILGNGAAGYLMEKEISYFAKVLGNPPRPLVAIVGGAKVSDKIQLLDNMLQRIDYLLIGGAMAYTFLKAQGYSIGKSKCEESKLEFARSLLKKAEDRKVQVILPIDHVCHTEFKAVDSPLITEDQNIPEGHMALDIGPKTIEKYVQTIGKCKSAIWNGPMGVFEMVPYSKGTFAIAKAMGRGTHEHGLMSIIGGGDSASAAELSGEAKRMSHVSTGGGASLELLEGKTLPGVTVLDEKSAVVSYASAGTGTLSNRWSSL
POLI cherry-pick: Human Pol iota inhibitor confirmatory assay | shares compounds with Pol kappa inh-1 | Pol iota primer extension, TAMRA/BHQ fluorescence | Potency, µM, most hits filed as inhibitors | 1,500 tested, 77% active | AID 720496; note: potency is the fitted concentration of half-maximal effect
GALK confirm: galactokinase (human) inhibition, confirmation | shares compounds with Pol eta inh-1 | purified GALK, Kinase-Glo ATP depletion luminescence | Potency, µM (doses to about 115 µM), without a hit: at the highest dose activity, negative = inhibition, most hits filed as inhibitors | 150 tested, 70% active | AID 2015
GALK redox cs: counter-screen for GALK inhibitors: redox cycling H2O2 generation; Phenol red-HRP H2O2 redox cycling, absorbance 600 nm; AID 2035; Potency, µM (doses to about 115 µM), for inactives: top-dose activity change, negative = H2O2 signal, usual class: inhibitors; 150 tested, 40% active; shares compounds with Pol eta inh-1
HEK293 tox: HEK-293 cytotoxicity, GALK inhibitor secondary. shares compounds with Pol eta inh-1. HEK-293 viability, ATP luminescence (CellTiter-Glo), 24/48 h. Potency, µM (series often up to 46.1 µM), for the others: top-dose activity change, negative = cytotoxicity, hits mostly inhibitors. 170 tested, 10% active. AID 2547; note: potency is the fitted concentration of half-maximal effect; % is set by controls: 0 for no effect and ±100 for the full control effect
Pol kappa inh-2: Pol kappa (human) inhibition, cherry-pick confirmation. shares compounds with Pol eta inh-1. purified Pol-kappa, fluorescent strand-displacement substrate. Potency, µM, usual class: inhibitors. 920 tested, 76% active. AID 720501; note: potency is the fitted concentration of half-maximal effect
Pol eta inh-2: confirmation of human DNA polymerase eta inhibitors | Pol eta primer extension, TAMRA/BHQ fluorescence, 10 min | 2,600 tested, 64% active | Potency, µM, most hits filed as inhibitors | shares compounds with Pol eta inh-1; note: potency is the fitted concentration of half-maximal effect
Starred values were filed as active, the others as inactive; u = inconclusive; x = no result given; [ ] = dose if it differs, or a comment. A selection: hits, their analogues and other compounds. The true share with any hit is near 2.4%. Calls come from the whole dose curve; as a rule, active = well fitted curve in the direction sought with a large enough effect; inconclusive = small, poorly fitted or top-dose-only effect, or another doubt; inactive = no such curve, though single readings can be large; an effect the other way counts as inactive or inconclusive.

SMILES | Pol beta inh | Pol iota inh | Pol eta inh-1 | Pol kappa inh-1 | GLS inh | GCN5L2 inh | POLI cherry-pick | Pol eta inh-2 | others
COc1ccc(C2=CC3=C(Br)C(=O)C(C)(OC(=O)C4CCCC4)C(=O)C3=CO2)cc1 (stereo not given) | 35µM* | 40µM* | 45µM* | 79µM* | 1% | -4% | x | x | TbPGK inh=9.2µM*
CC(C)(C)c1ccc(-c2nc(SCC(=O)Nc3ccc(Cl)cc3)[nH]c(=O)c2C#N)cc1 | 79µM* | 45µM* | 28µM* | u | 6% | 35µM* | u | u | Pol kappa inh-2=u
O=c1ccc2c(-c3ccccc3)c3ccc(O)cc3oc-2c1 | 7.9µM* | 32µM* | 40µM* | u | -29% | u | 34* | 11* | Pol kappa inh-2=3*
O=S(=O)(O)c1cc(O)c2cc(Nc3ccccc3)ccc2c1 | x | 3.2µM* | 2.8µM* | 32µM* | u | x | 30* | 17* | TbPGK inh=9.2µM*;Pol kappa inh-2=3.4*
O=C1COc2ccc(C(=O)COC(=O)/C=C/c3ccc(Br)o3)cc2N1 | x | 20µM* | 1.6µM* | 18µM* | u | -23% | 21* | 67*
CC1=C(C(N)=O)C(c2cccs2)n2nc(-c3cccc(Cl)c3)nc2N1 (stereo not given) | 38% | 0% | 3% | -22% | 9% | 12% | x | x | GALK confirm=u;GALK redox cs=5%;HEK293 tox=12%
O=C1NN(c2ccccc2)C(=O)/C1=C\c1ccc(-c2cc([N+](=O)[O-])ccc2O)o1 | 10µM* | 16µM* | 20µM* | 40µM* | -19% | -16% | u | 27*
CCOc1cccc(C2c3c(-c4cc(C)ccc4O)n[nH]c3C(=O)N2Cc2ccco2)c1 (stereo not given) | -9% | u | -21% | -28% | 4% | -17% | x | x
NS(=O)(=O)c1ccc(NC(=O)Cc2cccs2)cc1 | -6% | 108% | -12% | 1% | -3% | -4% | x | x
O=C(N/N=C/c1cccc(F)c1)c1cc(-c2ccco2)nc2ccccc12 | -102% | u | 2.2µM* | 18µM* | 13µM* | u | 8.4* | 13* | TbPGK inh=5.8µM*
CCC[C@H](NC(C)=O)C(=O)N[C@H]1CC(=O)ONCCCC[C@@H](C(N)=O)NC(=O)[C@H](Cc2c[nH]c3ccccc23)NC(=O)[C@H](CCCN=C(N)N)NC(=O)[C@@H](Cc2ccc3ccccc3c2)NC(=O)[C@H](Cc2cnc[nH]2)NC1=O | x | x | x | 12%[60.1 µM] | x | -14% | x | x
CC(=O)C[n+]1cccc(Br)c1 | x | 68% | x | -8% | x | x | x | x
CCCCc1nnc(SCc2cc(=O)c3cc(C(=O)OCC)ccc3[nH]2)n1C | 69% | 5% | -11% | -7%[60.1 µM] | 2% | -5% | x | x
CCCN(CCC)Cc1c(C(=O)N/N=C/C(C)=C\c2ccco2)nnn1-c1nonc1N | -10% | 28% | -16% | -5% | -4% | -17% | x | x
CCS(=O)(=O)N1CCCC(C(=O)NCCOC)C1 (stereo not given) | 7% | 28% | -2% | 0%[60.1 µM] | 4% | -1% | x | x
Oc1ccc(-c2csc(-c3cccnc3)n2)cc1O | u | 28µM* | 25µM* | 32µM* | 3.5µM* | -15% | 84* | u
CN1C2CCC1CC(OC(=O)C(O)c1ccccc1)C2 (stereo not given) | -4%[57.1 µM] | -5%[58.9 µM] | -2%[57.1 µM] | 2%[60.1 µM] | x | -3% | x | x
CCCN1CNc2c(c(=O)[nH]c(=S)n2CCc2cccc(OC)c2)C1 | x | 25% | x | -13% | x | x | x | x
O=C(Nc1ccc(S(=O)(=O)Nc2ncccn2)cc1)c1ccc(N2CCCC2=O)cc1 | u | u | 45µM* | -45% | 0% | u | u | u
COc1ccccc1Nc1ccc2c(O)cc(S(=O)(=O)O)cc2c1 | x | 1.1µM* | 2.2µM* | 0.89µM* | 2.2µM* | x | 19* | 15* | TbPGK inh=8.2µM*;Pol kappa inh-2=3*
O=C(N/N=C/c1ccc(-c2ccccc2C(=O)O)o1)c1cccs1 | 14µM* | 20µM* | 18µM* | 25µM* | -16% | 4% | u | 60*
COc1ccc(OC)c(/C(C)=N/Nc2ccc(C(=O)O)cc2)c1 | u | 5% | -19% | -1% | 8% | -1% | x | x
Nc1ccc2c(c1)C(=O)C(=O)c1ccccc1-2 | 5µM* | 1µM* | 0.79µM* | -8% | -5% | -19%[0.501 µM] | 6.7* | 4.8* | TbPGK inh=1.6µM*;GALK confirm=2.4µM*;GALK redox cs=1.3µM*;HEK293 tox=7.9µM*
Cc1ccc(C)c(NC(=O)CN(C)C(=O)c2cccc(-n3cccc3)c2)c1 | x | 8.9µM* | 5µM* | 40µM* | 27% | -17% | 17* | 27*
C/C(N)=C(/C#N)C(=O)CSc1nc2ccccc2c(=O)n1Cc1ccc(F)cc1 | 7.9µM* | 11µM* | 20µM* | 79µM* | 9% | -17% | 42* | 48* | Pol kappa inh-2=38*
O=C(O)c1ccc(C[n+]2c(-c3ccccc3)csc2Nc2ccccc2)cc1 | 24% | -17% | u | -7% | 8% | 2% | x | x
COC(=O)c1cc(C)nc2c1C(=O)C(=O)C=C2N1CCOCC1 | -8% | 1.3µM* | 4.5µM* | -10% | -4% | -17% | 6* | 5.4* | TbPGK inh=4.6µM*;GALK confirm=5.3µM*;GALK redox cs=2.7µM*;HEK293 tox=8.9µM*
